Test results from PubChem BioAssay (NCI).
This is part of a sample that, as a whole, favours compounds with a hit. Of some 79,000 tested, about 15% had one in any assay. No stated cut-off is given here; in the data, active means growth inhibition above about 70%; inactive means the rest. *1 amine or outer side, *2 acyl side, *3 side chain or, on linkers, in order; H or OH if unused. Where a SMILES comes first, the peptide text is derived from it. The star is where a group is joined. γGlu = O=C(O)[CH](CCC(=O)[*:2])N[*:1]; NHOH = ON*

Experiments:
[1] = NCI Yeast Anticancer Drug Screen. Data for the rad50 strain (AID 155);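 further: 0% = growth of vehicle-only cultures of the same strain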; settings: S. cerevisiae rad50 strain growth inhibition; at 50.0 µM; stronger effect = higher value
Outline: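 Compounds were tested on a yeast strain with an engineered DNA damage repair alteration; the reported value is growth inhibition normalised to vehicle treatment.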

[2] = NCI Yeast Anticancer Drug Screen. Data for the mec2-1 strain (AID 157); settings: S. cerevisiae mec2-1 strain, at 50.0 µM, stronger effect = higher value
Outline: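 Using mec2-1 yeast: add compound, measure growth, express inhibition versus vehicle-treated cultures.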

[3] = NCI Yeast Anticancer Drug Screen. Data for the sgs1 mgt1 strain (AID 161);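 further: 0% = growth of cultures given vehicle only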; settings: S. cerevisiae sgs1 mgt1 strain, at 50.0 µM, stronger effect = higher value
Outline: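 Compounds are added to genetically altered yeast, and growth is compared with cultures given vehicle alone to give percent inhibition.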

[4] = NCI Yeast Anticancer Drug Screen. Data for the cln2 rad14 strain (AID 165);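 further: 0% = growth equal to vehicle treated cultures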; settings: S. cerevisiae cln2 rad14 strain, at 50.0 µM, stronger effect = higher value
Outline: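 Yeast strain cln2 rad14, bearing defects in cell cycle control and DNA repair, serves as the test system; values reflect growth inhibition compared with vehicle.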

[5] = NCI Yeast Anticancer Drug Screen. Data for the bub3 strain (AID 167); settings: S. cerevisiae bub3 mutant strain, at 50.0 µM, stronger effect = higher value
Outline: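 Growth of a checkpoint-deficient yeast mutant is measured after compound exposure. Values represent inhibition relative to vehicle.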

[6] = NCI Yeast Anticancer Drug Screen. Data for the mlh1 rad18 strain (AID 175); settings: S. cerevisiae mlh1 rad18 strain growth inhibition; at 50.0 µM; stronger effect = higher value
Outline: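 Steps: expose repair-defective yeast to compound; measure growth; express inhibition against vehicle-treated controls.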

Measured: growth inhibition

NS(=O)(=O)c1ccc(Nc2c3ccccc3nc3c(C(=O)NCCO)cccc23)cc1
inactive: [1] 51.8% | [2] -30.2% | [3] -15.9% | [4] -3.1% | [5] -10.6% | [6] -1.9%

COc1ccc2c(O)cc(C(=O)O)c(-c3ccccc3)c2c1
inactive: [1] -4.7% | [2] -12.8% | [3] -3.95% | [4] -17.5% | [5] 5.05% | [6] -22.6%

Nc1ccc(/C=C/C(=O)O)cc1
inactive: [1] -9.1% | [2] -6% | [3] 11.6% | [4] 10.8% | [5] 2.55% | [6] 9.95%

CC1CCOC(c2ccc(O)cc2)O1 (stereo not given)
inactive: [1] -4.05% | [2] -13.1% | [3] -4.65% | [4] -29.3% | [5] -14.4% | [6] -3.75%

Cc1nc(C)c(C(=O)NN)cc1C(=O)NN
inactive: [1] 9.05% | [2] -3.7% | [3] -4.6% | [4] 7.45% | [5] -0.7% | [6] -14.7%

CCCCNc1nc2ccccc2c2c1ncn2CC(C)C
inactive: [1] -7.4% | [2] 34.5% | [3] 14.1% | [4] 23.5% | [5] 46.5% | [6] 30.3%

CC1(C)Oc2ccc3c(=O)cc(-c4ccccc4)oc3c2C1C(=O)O (stereo not given)
inactive: [1] 4.7% | [2] -14.5% | [3] -18.6% | [4] -22.6% | [5] 9.7% | [6] -24%

C/C(=C\O[Si](C)(C)C)c1ccccc1
inactive: [1] 37.6% | [2] 23.9% | [3] 12.4% | [4] 7.6% | [5] -11.2% | [6] 41.1%

CCCSCCC(N)C(=O)O (stereo not given)
inactive: [1] -33.2% | [2] -15.9% | [3] 0.55% | [4] -5.7% | [5] -2.9% | [6] -4.95%

NC(=O)C1C2CC3C(C2O)C31C(N)=O (stereo not given)
inactive: [1] -13.1% | [2] -4% | [3] -14% | [4] -30.1% | [5] -12.9% | [6] -28.7%

c1ccc(P(=Nc2cccc(N=P(c3ccccc3)(c3ccccc3)c3ccccc3)c2)(c2ccccc2)c2ccccc2)cc1
inactive: [1] 0.95% | [2] 6.9% | [3] 28.2% | [4] -2.6% | [5] 0.05% | [6] 6.6%

C=CC(=O)OCc1ccc(OC)cc1
inactive: [1] 30.1% | [2] 32.2% | [3] 28.9% | [4] 14.2% | [5] 5.95% | [6] 29.5%

CCOP(=O)(OCC)OC1CC(n2cnc3c(N(CC)CC)ncnc32)OC1CO[Si](C)(C)C(C)(C)C (stereo not given)
inactive: [1] 19.1% | [2] 8.65% | [3] 54% | [4] 38.8% | [5] 47.9% | [6] -16.1%

O=c1[nH]cc(COCC(O)CO)c(=O)[nH]1 (stereo not given)
inactive: [1] -27% | [2] -10.7% | [3] -43.9% | [4] 3.95% | [5] -29.9% | [6] -23.7%

O=C(/C=C/c1ccc(O)cc1)c1ccc(O)cc1
inactive: [1] -30% | [2] -13.7% | [3] -37.8% | [4] 0.15% | [5] -2.9% | [6] -20.6%

COc1ccc(Br)c(C=O)c1NC(C)=O
inactive: [1] 22.7% | [2] 11.4% | [3] 38.1% | [4] -1.3% | [5] -8.25% | [6] -4.1%

COc1ccc(CN2C(=O)C(=O)N(C)C2=O)c2ccccc12
inactive: [1] 36.9% | [2] 4.65% | [3] 13.8% | [4] 18.1% | [5] 18.5% | [6] 23.6%

CCOC(=O)CN=NNc1ccc([N+](=O)[O-])cc1
inactive: [1] 10.3% | [2] 8.85% | [3] -3.5% | [4] -42.2% | [5] 21.1% | [6] 7.7%

CC1OC(OC2C(OC(=O)[C@@H]3CC(C)(C)C[C@@H]4C5=CC[C@@H]6[C@@]7(C)C[C@H](O)[C@H](OC8OC(CO)C(O)C(O)C8O)[C@@](C)(CO)C7[C@H](O)C[C@@]6(C)[C@]5(C)C[C@@H](O)[C@H]43)OCC(O)C2O)C(O)C(O)C1O (stereo not given in full)
inactive: [1] -23.9% | [2] -21.6% | [3] -9.35% | [4] 13.2% | [5] 1% | [6] -49.7%

CCCCCCCCNC(C(=O)c1ccccc1)c1ccccc1 (stereo not given)
inactive: [1] 10.1% | [2] 11.7% | [3] 16% | [4] 14% | [5] 14.2% | [6] 26.8%

O=c1c2cc([N+](=O)[O-])ccc2[nH]n1Cc1ccccn1
inactive: [1] 12.5% | [2] 10.2% | [3] -19.6% | [4] 9.45% | [5] -13.9% | [6] 3.8%

C/C=C\C=C\C(=O)O
inactive: [1] -30.4% | [2] -17% | [3] -38.3% | [4] 4.3% | [5] -19.8% | [6] -31.9%

CCCCCCC(O)C/C=C\CCCCCCCCO (stereo not given)
inactive: [1] 11.9% | [2] -20.9% | [3] 13.3% | [4] -27.6% | [5] 27.1% | [6] 18.4%

CCC(=O)Nc1cc(C)c(C)cc1C
inactive: [1] 4.75% | [2] -10.2% | [3] -2.2% | [4] -42% | [5] 6.6% | [6] -8.4%

N#C/C(=C/c1cccc2ccccc12)C(=O)c1ccccc1
inactive: [1] 36.9% | [2] -2.75% | [3] 3.6% | [4] 26.9% | [5] -3.75% | [6] -5.5%

CC(C)(C)c1cc(C(=O)Nc2cc(Br)c(Br)cc2S(N)(=O)=O)cc(C(C)(C)C)c1O
inactive: [1] 37% | [2] 7.8% | [3] 31.6% | [4] 25% | [5] 39.8% | [6] 37.9%

c1ccc(C2=NCC(c3ccccc3)(C3(c4ccccc4)SCCCS3)O2)cc1 (stereo not given)
inactive: [1] 30.8% | [2] 5.15% | [3] 12.7% | [4] -13.8% | [5] -3.35% | [6] 6.55%

CCCCI(O)OS(=O)(=O)c1ccc(C)cc1
inactive: [1] 5.65% | [2] 3.1% | [3] -2.85% | [4] -7.7% | [5] -3.9% | [6] -32.6%

NC(CCC(=O)NC(CCC(=O)NO)C(=O)NCC(=O)O)C(=O)O (stereo not given) (γGlu-Glu(NHOH)-Gly-OH; configuration not given here)
inactive: [1] -29.5% | [2] -3.2% | [3] -11.6% | [4] 2.05% | [5] -4.85% | [6] -42.5%

CC1=CC[C@@H](Br)C(C)(C)[C@]12CC[C@]1(C)O[C@@H]1C2
inactive: [1] 3.15% | [2] -33.6% | [3] -12.6% | [4] 2.55% | [5] -23.6% | [6] -13.6%

CC(=O)Nc1nc2c(s1)CCc1ccccc1-2
inactive: [1] 49.4% | [2] 13.8% | [3] 12.8% | [4] 5.6% | [5] 10.1% | [6] 15.2%

O=c1c2c(c(=O)c(=O)c1=O)Nc1ccccc1N2
inactive: [1] 22.2% | [2] -6.15% | [3] 11.6% | [4] 34.7% | [5] 10.2% | [6] 15.7%

Oc1ccc2ccccc2c1CNC1CCCCC1
inactive: [1] -9.05% | [2] -18.9% | [3] -9.05% | [4] -26.1% | [5] 29.7% | [6] -26.6%

COc1ccc(N=Nc2ccccc2)cc1
inactive: [1] 3% | [2] 3.8% | [3] -5.6% | [4] -10.6% | [5] -11.8% | [6] -4.95%

Cn1c(N)c(-n2[nH]c(=O)n(-c3ccccc3)c2=O)c(=O)n(C)c1=O
inactive: [1] -20.6% | [2] 15.3% | [3] -3.25% | [4] -14.8% | [5] 14.6% | [6] 18.1%

CCOC(=O)CCC(C(=O)OCC)c1nc2ccccc2[nH]c1=O (stereo not given)
inactive: [1] 12.6% | [2] 11.9% | [3] 12.6% | [4] -2.75% | [5] 14.1% | [6] 14.2%

O=[N+]([O-])c1ccc(Oc2ccc(Cl)cc2)cc1
inactive: [1] 16.9% | [2] -11.8% | [3] 14.6% | [4] 2.1% | [5] -18.9% | [6] 21.8%

CC(=O)Nc1cc2cc(NS(=O)(=O)c3ccc(Cl)c(Cl)c3)ccc2oc1=O
inactive: [1] 8.35% | [2] -1.55% | [3] 0.35% | [4] 19.9% | [5] -4% | [6] 10.4%

N#C/C(c1nc2ccccc2[nH]1)=c1\s/c(=C(/N)O)c(=N)n1-c1ccccc1
inactive: [1] -31.6% | [2] -26% | [3] -32.4% | [4] -30.1% | [5] -34.1% | [6] -47.6%

C=CCOCn1ccc(NC(=O)c2ccccc2)nc1=O
inactive: [1] -58% | [2] -57.1% | [3] -37% | [4] -3.15% | [5] -8.4% | [6] -22.3%
